Screens: PubChem BioAssay, National Center for Advancing Translational Sciences (NCATS)
A selection: hits, their analogues and other compounds. The true share with any hit is near 9.2%.
ELG1 genotoxic: inducers of genotoxicity in HEK293T ELG1-luciferase cells; actives 1.3% (n = 330,000); AID 504466; HEK293T ELG1-luciferase reporter, luminescence, 16 h; Potency, µM (top dose mostly 46 µM), actives largely listed as activators; also: nearly all actives have a fitted effect of over 60% in size
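Luminescence read-out: rising ELG1-luciferase signal, reflecting elevated ELG1 protein under genetic stress, flags genotoxic compounds. Cells were treated for 16 hr at 37 °C before ONE-Glo detection.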
FLuc counter: inhibits or activates purified firefly luciferase, miR-21 counter-screen; P08659; purified FLuc, Km substrates, luminescence inhibition; Potency, µM (doses to about 57.5 µM), usual class: inhibitors; actives 6.9% (n = 360,000); AID 588342; also: nearly all actives have a fitted effect of over 55% in size
Target sequence (P08659 whole entry, looked up): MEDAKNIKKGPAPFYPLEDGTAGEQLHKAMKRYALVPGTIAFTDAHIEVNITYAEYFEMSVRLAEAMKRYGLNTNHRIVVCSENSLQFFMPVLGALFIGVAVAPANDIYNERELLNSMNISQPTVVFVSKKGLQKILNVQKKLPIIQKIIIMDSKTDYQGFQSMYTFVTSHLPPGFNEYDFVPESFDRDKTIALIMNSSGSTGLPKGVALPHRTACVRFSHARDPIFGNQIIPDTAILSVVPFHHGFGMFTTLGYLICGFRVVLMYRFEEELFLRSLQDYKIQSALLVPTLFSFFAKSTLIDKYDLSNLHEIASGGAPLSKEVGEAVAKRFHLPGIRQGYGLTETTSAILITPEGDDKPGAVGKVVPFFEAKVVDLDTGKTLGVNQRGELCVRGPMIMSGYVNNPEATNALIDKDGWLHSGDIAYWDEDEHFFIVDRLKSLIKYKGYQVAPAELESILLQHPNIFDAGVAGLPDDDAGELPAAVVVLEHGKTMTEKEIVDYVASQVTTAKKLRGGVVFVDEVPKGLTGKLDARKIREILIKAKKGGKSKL
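Biochemical qHTS of compounds, final roughly 60 µM downward over six points, against 10 nM purified firefly luciferase using Km concentrations of substrates (10 uM D-luciferin, 10 uM ATP) in Tris acetate pH 7.5 buffer; luminescence output.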
ELG1 repair inh: blocks ELG1-dependent DNA repair in HEK293T cells; Potency, µM (titrated, usually from 46.1 µM), hits mostly inhibitors; actives 2.3% (n = 330,000); HEK293T ELG1-luciferase reporter, luminescence, 16 h; DNA damage induced by 5-fluorouridine; also: nearly all actives have a fitted effect of over 55% in size
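Cells (2,000 per well) received 5-fluorouridine plus test compound or DMSO and were incubated 16 hr at 37 °C, 5% CO2. Luciferase activity was read by luminescence 30 min after ONE-Glo addition; signal suppression marked inhibition of damage-induced ELG1 function.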
NPC1 prom act: activates the NPC1 promoter; actives 2.4% (n = 320,000); Huh7 NPC1 promoter luciferase reporter, 24 h; Potency, µM (series often up to 9.22 µM), actives largely listed as activators; AID 485313; also: nearly all actives have a fitted effect of over 60% in size
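Luciferase expression driven by the NPC1 promoter was measured in stably transfected Huh7 cells after a 24 h compound incubation, using a luciferase reagent and a luminescence read.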
Rab9 prom act: activators of Rab9 promoter. Huh7 Rab9 promoter-luciferase reporter, luminescence, 24 h. Potency, µM (doses to about 9.22 µM), usual class: activators. actives 2.8% (n = 320,000). AID 485297; also: nearly all actives have a fitted effect of over 60% in size
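Rab9 promoter-driven luciferase in stably transfected Huh7 cells; 1500 cells/well rested 2 h, exposed to compound in DMSO for 24 h at 37 °C, 5% CO2. Luminescence read 10 min after adding luciferase reagent at ambient temperature.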
SMN2 splice up: increases expression of the SMN2 splice variant | HEK293 SMN2-luciferase splicing reporter, luminescence, 30-36 h | Potency, µM (highest dose often 46.1 µM), usual class: activators | actives 2.8% (n = 210,000); also: nearly all actives have a fitted effect of over 55% in size
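HEK293 cells carry an SMN2 minigene-luciferase reporter in which exon 7 inclusion puts luciferase in frame. Cells were seeded at 2000 cells/well, attached for 10-12 hours, then exposed to compounds for 30-36 hours at 37C before ONE-Glo luminescence.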
A number is an active result; . = inactive; ? = inconclusive; / = not tested or not shown; [ ] = another dose, or the depositor's remark. Calls follow the shape of the dose curve; as a rule, active = well fitted curve in the direction sought with a large enough effect; inconclusive = small, poorly fitted or top-dose-only effect, or another doubt; inactive = no such curve, though single readings can be large; an effect the other way counts as inactive or inconclusive.

SMILES	ELG1 genotoxic	FLuc counter	ELG1 repair inh	NPC1 prom act	Rab9 prom act	SMN2 splice up
O=C(COC(=O)CNC(=O)c1ccco1)NCc1ccc(F)cc1	.	.	.	.	.	.
NS(=O)(=O)c1ccc2nc(NC(=O)c3ccncc3)sc2c1	.	6.7µM	?	.	.	/
CC1CCN(C(=O)COC(=O)C2CCN(S(=O)(=O)c3c(Cl)cccc3Cl)CC2)CC1	.	.	.	.	.	/
CCC(C)NC(=O)CCC(=O)N1Cc2ccccc2Oc2ncccc21 (stereo not given)	/	.	/	/	/	/
O=C1Cc2cc(NS(=O)(=O)c3cc(F)ccc3F)cc3c2N1CCC3	.	.	?	.	.	/
COc1cccc(NC(=O)NC2CCN(CC(=O)Nc3ccccc3[N+](=O)[O-])CC2)c1	.	.	21µM	.	.	/
O=C(Nc1ccccc1)c1cc2ccccc2c(=O)s1	.	11µM	?	?	2.8µM	?
C=CCOC(=O)C(C#N)c1nc2ccccc2nc1N1CCN(Cc2ccc3c(c2)OCO3)CC1 (stereo not given)	.	.	16µM	.	.	?
COc1cc(C(=O)Nc2cccc(-c3nc4cc(C)ccc4o3)c2)cc(OC)c1OC	.	1.69µM	14.6µM	.	.	.
O=C(Nc1ccc2c(c1)OCO2)c1ccc(Cl)nc1	?	?	?	.	.	.
COC(=O)C(NC(=O)CNS(=O)(=O)c1ccc(Br)cc1)c1ccccc1 (stereo not given)	.	.	.	.	.	.
Cc1ccc(-n2c(C)cc(-c3csc(N)n3)c2C)cc1	.	11µM	.	.	.	.
CCOC(=O)c1cnc(SCC(=O)c2ccc(Cl)cc2)nc1N	?	.	?	.	.	.
COc1ccc2c(c1OC)C(=O)OC2Nc1nc(-c2cc3cc(Br)ccc3oc2=O)cs1 (stereo not given)	?	21.3µM	?	2µM	1.41µM	/
Oc1sc(C=Nc2ccccc2)c2ccccc12	?	6.01µM	?	?	?	8.91µM
CCc1cccc(CC)c1NC(=O)CCCSc1nc2ccccc2s1	.	.	?	.	.	/
O=C(O)c1cnn(-c2nc(-c3ccc(F)cc3)cs2)c1C(F)(F)F	.	21µM	?	.	?	.
CCOC(=O)c1ccc(Nc2nc(=O)c3cccnc3s2)cc1	.	?	?	3.55µM	4.47µM	10µM
CCN(CC)S(=O)(=O)c1cc(NC(=O)Cc2n[nH]c(=O)c3ccccc23)ccc1C	.	.	21µM	.	.	/
O=S(=O)(Nc1cccc(-c2ccc(N3CCOCC3)nn2)c1)c1ccccc1C(F)(F)F	/	7.6µM	/	/	/	/
O=[N+]([O-])c1ccc(C2=Nc3cc(Cl)ccc3OC2)cc1	.	15.1µM	?	.	.	.
Cc1ccc(-c2cc3nc(C)cc(NCc4ccco4)n3n2)cc1	4.11µM	2.39µM	?	2.82µM	.	12.6µM
O=c1c(-c2nc3ccccc3s2)cccn1Cc1ccccc1	7.3µM	2.7µM	?	1.8µM	2.2µM	?
CN(C)c1ccccc1C(=O)c1ccccc1N(C)C	21µM	19µM	?	.	.	5µM
c1ccc(CSc2nc3ncncc3[nH]2)cc1	.	17µM	.	.	.	/
SMILES	ELG1 genotoxic	FLuc counter	ELG1 repair inh	NPC1 prom act	Rab9 prom act	SMN2 splice up
O=C(N=Nc1c(O)[nH]c2ccc(Br)cc12)c1cc(-c2cccs2)nc2ccccc12	.	.	.	.	.	.
Cc1ccc(C)c(NC(=O)Cn2ncc3c([nH]c4ccccc43)c2=O)c1	/	.	/	/	/	/
Cc1ccc2c(c1)C(N1CCCC1=O)CC(c1ccco1)N2 (stereo not given)	?	1.2µM	?	3.2µM	2.2µM	13µM
O=C(NCCc1ccccc1)C1=COCCO1	?	16.9µM	?	2.51µM	3.16µM	/
O=[N+]([O-])c1cc(Br)c(O)c(/C=N/Nc2nnnn2-c2cccc3ccccc23)c1	.	.	.	.	.	.
CC(=O)N1CC(=O)N(Cc2ccccc2)/C(=C/c2ccccc2)C1=O	.	.	.	.	.	.
CC(OC(=O)c1cc(=O)c2cc(Cl)ccc2o1)C(=O)N1CCCC1 (stereo not given)	.	.	.	.	.	/
CCCC1(C)NC(=O)c2ccccc2O1 (stereo not given)	.	.	.	.	.	/
COC(=O)C1C(O)CC[C@@H]2CN3CCc4c([nH]c5ccccc45)C3C[C@@H]12 (stereo not given in full)	/	/	/	/	/	.
CCOC(=O)c1c(S(=O)(=O)N2CCC(C(=O)N3CCN(c4ccccc4F)CC3)CC2)c(C)n(C)c1C	/	.	/	/	/	/
C=CCOC(=O)C(C#N)c1nc2ccccc2nc1N1CCN(c2ccccc2OCC)CC1 (stereo not given)	.	.	15µM	.	.	.
OCCC1CN(Cc2cnc(-c3ccc(Cl)cc3)nc2)CCN1C1CCCC1 (stereo not given)	.	.	6.5µM	.	.	/
O=C(CCC(=O)Nc1cccc(Cl)c1)N/N=C/c1cc([N+](=O)[O-])ccc1O	.	?	?	.	.	.
CCOc1ncccc1C(=O)OCc1c(F)cccc1Cl	.	.	.	.	.	.
COc1ccc(NS(=O)(=O)c2cccc(C(=O)N3CCCC3)c2)cc1	.	.	.	.	.	/
COc1ccccc1Nc1nc(Cl)nc(NC(C)(C)C)n1	.	?	.	.	.	.
CCNC(=S)NNc1nc(N2CCCCC2)nc(N2CCOCC2)n1	.	.	.	.	.	.
COc1ccccc1N1CCN(C(=O)CSc2nnc3c4ccccc4nc(Cc4ccccc4)n23)CC1	.	.	9.2µM	.	.	.
COc1ccc(-c2nn(-c3ccccc3)cc2C(=O)Nc2cccc(S(=O)(=O)NC3=NCCC3)c2)cc1	.	/	23µM	/	/	/
CCn1ccc2cc(S(=O)(=O)N3CCC(C(=O)NCCc4ccc(C)cc4)CC3)ccc21	/	.	/	/	/	/
O=C(O)/C(=C1/OC(=O)c2ccccc21)c1ccccc1	.	.	.	.	.	.
COc1ccc(C2C(=O)N(C3CCCCCC3)CC(=O)N2CCC2=CCCCC2)cc1 (stereo not given)	/	.	/	/	/	/
CCn1c(SCC(=O)Nc2ccc(-c3nc4ccc(C)cc4s3)cc2)nnc1-c1ccccc1	?	?	?	?	0.63µM	0.56µM
NC(CCC(=O)N[C@@H](CS)C(=O)NCC(=O)O)C(=O)O (stereo not given in full)	/	/	/	/	/	.
CC(=O)NNc1nc2ccccc2s1	.	.	.	.	.	.
